Measured values as given in PubChem BioAssay (NCATS).
Results filed as inconclusive are left out. Calls of active or inactive are those of the source. The call rests on the fitted dose curve; in most records, active means well fitted activation curve with a large enough effect; inconclusive means small, poorly fitted or top-dose-only effect; inactive means no such curve, though single readings can be large or run the other way.

Experiment: qHTS for Activators of Parkin Expression: LOPAC Validation Assay (FLuc Reporter) (AID 720573;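 further: 0% = DMSO and 100% = positive control compounds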)
Settings: Cell line, PRKN promoter firefly luciferase reporter; series mostly up to 46.1 µM; activation: at the top concentration
Source text: Parkin is an E3 ubiquitin ligase localized in the cytosol of cells expressed in many tissues, including brain, skeletal muscle, heart and liver tissues. One hour after stress induction by mitochondrial uncouplers (which mimic mitochondria damage by decreasing the mitochondrial inner membrane electrochemical gradient that is used to produce ATP), Parkin translocates from the cytosol to mitochondria in many cultured cell types, including neurons and HeLa cells. Administration of other mitochondrial poisons, such as Paraquat and azide in cells lacking mitochondrial DNA (mtDNA), induces Parkin translocation to mitochondria. […] It was proposed that Parkin (together with Pink1) mediates a mitochondrial quality control pathway to maintain organelle population fidelity by removing damaged mitochondria. Understanding the normal physiologic role of Parkin (and Pink1) may uncover novel treatment strategies for sporadic Parkinson's disease patients with mutation in these genes.
A cell based qHTS in 1536 well format was developed assess modulation of Parkin expression using a neuronal cell line that stably expresses a stably expresses a luminescent coincidence reporter (FLuc and NLuc reporters) behind the Parkin promoter. The LOPAC library is used to validate the assay for quantitative high-throughput screening. The data herein reports the signal from the FLuc reporter. An increase in this signal = activation of Parkin expression. For this assay , a positive control normalized signal increase corresponding to a high quality qHTS curve class in both luminescent channels is the desired outcome for this assay.
NIH Chemical Genomics Center [NCGC]
NIH Molecular Libraries Probe Centers Network [MLPCN]
Assay Submitter (PI): Richard Youle, National Institute of Neurological Disorders and Strokes (NINDS), NIH
[1] Narendra, D., et al., Parkin is recruited selectively to impaired mitochondria and promotes their autophagy. J Cell Biol, 2008. 183(5): p. 795-803.
[2] Suen, D.F., et al., Parkin overexpression selects against a deleterious mtDNA mutation in heteroplasmic cybrid cells. Proc Natl Acad Sci U S A, 2010. […] 11835-40.
[3] Cheng K, Inglese J. A coincedence reporter-gene system for high-throughput screening. Nat Methods. 2012: 9(10);937
Five microliters (1,500 cells/well) of the Parkin coincidence reporter cells were seeded to 1536 well assay plates (Greiner Catalog # 789173-F) and incubated at 37 C, 5% CO2 for 24 hours. Compounds (23 nL) were pinned using the Kalypsys robotic system equipped with 1536 pin head adaptor in 7-point dose response. The assay plates were incubated for additional 24 hr at 37 C, 5% CO2 followed by a volume reduction in each well to 2 uL using an automated plate washer/aspirator. Following the volume reduction,2 uL of FLuc detection reagent and plates were incubated for 10 minutes at room temperature. The FLuc luminescence signal was obtained using the PerkinElmer ViewLux plate imager and then 2 uL of NanoLuc detection reagent was added to the plates. After another 10 minute incubation, NanoLuc signal was obtained using the PerkinElmer ViewLux plate imager as before. Data from each channel was normalized to DMSO (neutral control) and the positive control compounds (100%).

Row | Structure (SMILES) | activation
1 | CCCCCCCCCCCCCCCCCCOC[C@H](COP(=O)([O-])OCC[N+](C)(C)C)OC | -48.2% (inactive)
2 | Cc1ccccc1/C=C/C1=NCCN1 | -15.5% (inactive)
3 | CC(/C=C/c1cccc(Oc2ccc(F)cc2)c1)N(O)C(N)=O (stereo not given) | 1.9% (inactive)
4 | NOCC(=O)O | -2.88% (inactive)
5 | O=C(O)CCC/C=C\C[C@@H]1[C@@H](/C=C/[C@H](O)C2Cc3ccccc3C2)[C@@H](F)C[C@@H]1O | -12% (inactive)
6 | Nc1nc2[nH]c(=O)cnc2c(=O)[nH]1 | -7.84% (inactive)
7 | O=c1cc(-c2ccccc2F)[nH]c2cc3c(cc12)OCO3 | -6.51% (inactive)
8 | NC1C=CC=C(C(=O)O)C1 (stereo not given) | -4.94% (inactive)
9 | COC(=O)[C@H](NC(=O)c1cc(-c2ccccc2)nc2ccccc12)c1ccccc1 | -4.64% (inactive)
10 | CCCn1c(=O)c2c(ncn2C)n(CCC)c1=O | 1.83% (inactive)
11 | N#CC(C#N)=C(N)/C(C#N)=C/c1ccc(O)cc1 | -1.82% (inactive)
12 | N#Cc1cc2nc(O)c(O)nc2cc1[N+](=O)[O-] | -9.53% (inactive)
13 | N[C@@H](Cc1ccc(O)c(I)c1)C(=O)O | -5.63% (inactive)
14 | CC(=O)N[C@@H](Cc1c[nH]c2ccccc12)C(=O)OCc1cc(C(F)(F)F)cc(C(F)(F)F)c1 | 4.05% (inactive)
15 | N=S(=O)(O)Cc1noc2ccccc12 | -5.1% (inactive)
16 | NC(N)=[N+]1CCc2ccccc2C1 | -13% (inactive)
17 | COCc1nc2c([nH]1)c(=O)n(C)c(=O)n2CC(C)C | -2.82% (inactive)
18 | Nc1nc2c(nc(Br)n2C2OC3COP(=O)(O)O[C@@H]3C2O)c(=O)[nH]1 (stereo not given in full) | 1.33% (inactive)
19 | CCCCCCCCCC(=O)NC(CN1CCOCC1)[C@H](O)c1ccccc1 (stereo not given in full) | -16.5% (inactive)
20 | CCCCOc1cc(CC2CNC(=O)N2)ccc1OC (stereo not given) | 2.94% (inactive)

Row | Structure (SMILES) | activation
21 | COC(=O)C1=C(C)NC(C)=C([N+](=O)[O-])C1c1ccccc1C(F)(F)F (stereo not given) | -2.25% (inactive)
22 | CCCN(CCc1ccccc1)C1CCc2c(O)cccc2C1 (stereo not given) | -3.82% (inactive)
23 | COc1ccccc1N1CCN(CCCCN2C(=O)c3ccccc3C2=O)CC1 | 11.8% (inactive)
24 | NCCC1CCCC(CCN)N1 (stereo not given) | -7.07% (inactive)
25 | COc1cc2c(CCNC(C)=O)c[nH]c2cc1O | -14% (inactive)
26 | COc1ccccc1N1CCN(CCCNc2c(C)c(=O)n(C)c(=O)n2C)CC1 | 2.47% (inactive)
27 | N=C(N)c1ccc(OCCCCCOc2ccc(C(=N)N)cc2)cc1 (tested in a mixture with another compound) | -20.4% (inactive)
28 | CNCCc1cnc(CCC(c2ccccc2)c2ccccc2)[nH]1 | 0.772% (inactive)
29 | COc1ccc2c(c1)c(CC(=O)O)c(C)n2C(=O)c1ccccc1 | 4.57% (inactive)
30 | CCc1ccc2c(-c3cccc(Cl)c3)nc(=O)n(CC)c2n1 | -1.06% (inactive)
31 | CC1C(=O)N(C)C(=O)c2nc[nH]c21 (stereo not given) | -4.63% (inactive)
32 | C#CCn1c(=O)c2c(ncn2C)n(C)c1=O | 15.4% (inactive)
33 | COc1ccc(CCN(C)CCc2ccc(OC)c(OC)c2)cc1OC | -1.18% (inactive)
34 | CCCc1c(-c2ccc(O)cc2)nn(-c2ccc(O)cc2)c1-c1ccc(O)cc1 | -11.9% (inactive)
35 | NC(N)=NC(N)=Nc1cccc(Cl)c1 | -5.73% (inactive)
36 | Oc1cc2c(cc1O)C(c1ccccc1)CNCC2 (stereo not given) | -6.58% (inactive)
37 | N[C@@H](CS(=O)O)C(=O)O | -3.91% (inactive)
38 | C=CCN1CCc2cc(O)c(O)cc2C(c2ccccc2)C1 (stereo not given) | -0.699% (inactive)
39 | CCOC(=O)C12CC1/C(=N/O)c1ccccc1O2 (stereo not given) | -9.28% (inactive)
40 | CC(C)NC[C@H](O)COc1cccc2ccccc12 | -8.08% (inactive)
